High-throughput results: PubChem, National Center for Advancing Translational Sciences (NCATS)
Compounds with a hit are over-represented: about 1.8% of the library has one in this group of screens.
GCN5L2 inh – inhibitors of human GCN5L2 histone acetyltransferase; Q92830; GCN5L2 HAT assay, ThioGlo1 CoA-SH fluorescence; Potency, µM (highest dose often 58.9 µM), actives largely listed as inhibitors; 390,000 compounds, 0.21% hits
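Titration-based screen in which CoA formation is detected via maleimide probe ThioGlo1 (50uM) turning fluorescent on thiol reaction; substrates H3(1-25) 75uM and acetyl-CoA 70uM, GCN5L2 20nM, 20 min incubation at room temperature.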
rTrxR1 inhibitor – blocks rat thioredoxin reductase 1; O89049; recombinant rTrxR1, NADPH fluorescence consumption, selenite substrate; Potency, µM (doses to about 114 µM), most hits filed as inhibitors; 390,000 compounds, 1% hits; AID 588453; further: nearly all actives have a fitted effect of over 65% in size
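Rat TrxR1 (90 nM in the dispensed reagent) was pre-reduced with 400 uM NADPH for 5 min at room temperature, then incubated with compound for 15 min. After 400 uM selenite was added, NADPH fluorescence (Ex 340/Em 450 nm) was followed for 8 min.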
TrxR1 substrate – rat thioredoxin reductase 1 substrate activity. Potency, µM (series often up to 114 µM). 390,000 compounds, 0.01% hits. purified TrxR1 substrate turnover, NADPH consumption readout. O89049; further: nearly all actives have a fitted effect of over 50% in size
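Rat TrxR1, dispensed at 90 nM, was prereduced with 400 uM NADPH (final) for 5 min at ~22 deg C, then incubated with compound 15 min before 400 uM selenite. A first-read NADPH fluorescence drop versus no-compound background flagged substrates.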
VDR inh – blocks the human vitamin D receptor; P11473; VDR-SRC2-3 peptide fluorescence polarization, 2 h; Potency, µM, hits mostly inhibitors; 400,000 compounds, 0.93% hits
Target sequence (P11473 whole entry, looked up): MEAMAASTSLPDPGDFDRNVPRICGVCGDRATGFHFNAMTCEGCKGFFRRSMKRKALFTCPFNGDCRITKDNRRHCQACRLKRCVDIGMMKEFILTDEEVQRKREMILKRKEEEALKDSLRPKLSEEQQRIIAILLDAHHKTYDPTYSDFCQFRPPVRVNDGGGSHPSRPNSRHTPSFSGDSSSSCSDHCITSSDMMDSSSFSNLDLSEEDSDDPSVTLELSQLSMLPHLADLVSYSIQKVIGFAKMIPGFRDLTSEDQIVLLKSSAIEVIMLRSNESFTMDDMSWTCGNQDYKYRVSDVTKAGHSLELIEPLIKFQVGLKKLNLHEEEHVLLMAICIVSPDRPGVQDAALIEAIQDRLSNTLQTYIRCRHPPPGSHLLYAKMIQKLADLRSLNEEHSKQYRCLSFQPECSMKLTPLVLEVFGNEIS
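VDR–SRC2-3 interaction, FP format. Cmpds 23 nl via pintool, brief spin, 2 h ambient incubation.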
Numbers stand for hits; n = inactive; u = inconclusive; x = no result given; ! = not active in a repeat; [ ] = another dose, or the depositor's remark. The call rests on the fitted dose curve; in most records, active means well fitted curve in the direction sought with a large enough effect; inconclusive means small, poorly fitted or top-dose-only effect, or another doubt; inactive means no such curve, though single readings can be large; an effect the other way counts as inactive or inconclusive.

SMILES | GCN5L2 inh | rTrxR1 inhibitor | TrxR1 substrate | VDR inh
CN(C)c1ccc(/C=C/C(=O)c2c(O)c3ccccc3oc2=O)cc1 | n | u | n | u
CCN(CC)CCCNC(=O)c1cn(CC)c2cc(N3CCN(C(=O)c4ccco4)CC3)c(F)cc2c1=O | n | 70.8µM | n | n
CC(C)CCOc1ccc(CC(=O)NO)cc1 | x | n | n | x
COc1ccc(Cl)cc1NC(=O)COC(=O)c1cc(C)oc1C | n | n | n | n
COc1ccc(N2C(=O)CC(NCCNc3ccc([N+](=O)[O-])cn3)C2=O)cc1 (configuration not stated) | n | 14µM | n | n
CC(C)NC(=O)N1CCCC2(CCN(C(=O)c3ccco3)CC2)C1 | n | x | x | n
O=C(NC1CCCC1)C(c1ccc(Cl)cc1)N(Cc1ccc(F)cc1)C(=O)CCl (configuration not stated) | n | 13µM | n | n
CCN(CC)c1ccc(NC(=O)c2ccccc2F)cc1S(=O)(=O)Nc1ccccc1OC | n | n | n | u
Cc1ccsc1C1NC(=O)c2c(sc3c2CCCC3)N1 (configuration not stated) | n | 44.7µM | n | u
O=C(Cc1ccc([N+](=O)[O-])cc1)c1c(O)cc(O)cc1O | n | 3.5µM | n | n
O=C(O)c1cccc(N2C(=O)CCC2=O)c1 | n | x | x | x
Cc1nc(SCC(=O)c2cccc([N+](=O)[O-])c2)n[nH]1 | n | u | n | 25.1µM
C#CCOCCOCCOCCNc1nc(N2CCN(C(=O)[C@H](CCCCN)n3cc([C@@H](N)C(C)CC)nn3)CC2)nc(N2CCN(C(=O)[C@H](CCCCN)n3cc([C@@H](N)CO)nn3)CC2)n1 (some centres not stated) | n | x | x | x
C=C1C=CS(=O)(=O)N(Cc2ccccc2)C1 | x | 35µM | n | n
CCOC(=O)/C(C#N)=C1/C=CN(Cc2ccccc2)C=N1 | n | n | n | n
COc1ccccc1NC1=C(NC(C)=O)C(=O)c2ccccc2C1=O | n | 4.47µM | n | n
O=C1c2ccccc2C(=O)N1c1nccs1 | x | n[2.29 µM] | n | n
Cc1[nH]c2ccc(C(=O)N3CCN(c4cccc(Cl)c4)CC3)cc2c1C | n | n | n | n
CCCN(C(=O)COC(=O)CSc1ccc([N+](=O)[O-])cc1)C1CCS(=O)(=O)C1 (configuration not stated) | n | n | n | 89µM
C=C(CN(C)C)C(=O)c1ccc(C)cc1C | x | 2µM | n[11.4 µM] | 18µM
CN(C)c1ccc(-c2ccc3ncnc(NC4CC4)c3c2)cc1 | n | x | x | u
Cc1cc2cc(CNC(=O)c3ccc(Br)o3)ccc2n1C | n | 8.91µM | n | 79.4µM
COc1ccc(S(=O)(=O)N2CCN(C(=O)c3cccs3)CC2)cc1 | n | n | n | n
COc1ccc(CN(Cc2ccccc2)C(=O)Nc2ccccc2)cc1COc1ccc(NC(C)=O)cc1 | x | n | n | n
CNC[C@H](O)c1ccc(O)c(O)c1 | n | u | n | 32µM!
SMILES | GCN5L2 inh | rTrxR1 inhibitor | TrxR1 substrate | VDR inh
Cc1ccc(NC(=O)COC(=O)c2ccccc2OCC(=O)Nc2ccc(Br)cc2)c(Br)c1 | x | n | n | x
C#CCn1c(C2CC(=O)N(c3ccc(OCC)cc3)C2)nc2ccccc21 (configuration not stated) | n | n | n | n
COc1ccc(S(=O)(=O)N(C(C)=O)c2ccc3oc(=O)sc3c2)cc1 | n | n | n | 79.4µM
O=C(CCOc1ccccc1)N(Cc1cccnc1)c1nc2c(Cl)cccc2s1 | n | u | n | n
CC(=O)Nc1ccc(/C=C/c2ccccn2)cc1 | x | u | n | x
O=C(/C=C/c1ccc(I)cc1)c1ccc(B(O)O)cc1 | n | x | x | u
Cc1cc(C)c(S(=O)(=O)ON2C(=O)c3ccccc3C2=O)cc1C | n | 3.55µM | n | 31.6µM
CCOc1ccc(NC(=O)c2nc(S(=O)(=O)Cc3ccccc3)ncc2Cl)cc1 | x | 2.24µM | n | x
CN(C)S(=O)(=O)c1cccc(C(=O)Nc2cc(S(=O)(=O)N3CCOCC3)ccc2O)c1 | n | n | n | n
Cc1nnc(N2CCC(C(=O)NCc3ccc(F)cc3)CC2)c2nn(-c3ccc(Cl)cc3)c(C)c12 | n | n | n | n
O=C(O)c1cc2cccc([N+](=O)[O-])c2[nH]1 | x | n | n | x
O=C(Nc1nc(-c2ccccn2)cs1)c1ccc(F)c(S(=O)(=O)N2CCOCC2)c1 | n | u | n | 89.1µM
COc1ccc(OC)c(Nc2nc(-c3ccc(C)cc3)nc3ccccc23)c1 | 25µM | n | n | n
O=c1c(N2CCN(c3ccc(F)cc3)CC2)csc2ccc(F)cc12 | n | n | n | n
CCOC(=O)N1CCN(c2cc(N(C)CCO)c([N+](=O)[O-])c3nonc23)CC1 | n | u | n | n
c1cn(-c2ncnc3ccc(-c4ccoc4)cc23)cn1 | n | x | x | 32µM
O=C(CCN1CCC(c2ccccc2)C1)c1ccccc1 (configuration not stated) | n | u | n[2.29 µM] | n
CCOC(=O)c1ccc(N2C(=O)C=CC2=O)cc1 | u | 8.9µM | n | 50µM
CN(C)c1ccc(/C=C2\CCc3ccccc32)cc1 | x | n | n | x
Nc1ccc(/C=C/c2ccc3cccnc3c2)cc1 | x | n | n[0.0914 µM] | x
C[C@@H]1O[C@H](O[C@@H]2[C@@H](Oc3cc(O)c4c(c3)O[C@H](c3ccc(O)cc3)CC4=O)O[C@@H](CO)[C@@H](O)[C@H]2O)[C@@H](O)[C@H](O)[C@@H]1O | n | x | x | n
Nc1c(C(=O)NCc2ccc(Cl)cc2)sc2nc(-c3ccc(F)cc3)ccc12 | u | n | n | n
OC1C(Br)=Cc2ccccc21 (configuration not stated) | x | n | n[0.0914 µM] | x
COc1ccccc1NS(=O)(=O)c1cccc(C(=O)N/N=C/c2ccc([N+](=O)[O-])o2)c1 | n | 39.8µM | n | n
O=C(O)CCN1C(=O)/C(=C\c2cccc(Oc3ccccc3)c2)SC1=S | n | n | n | 35µM
SMILES | GCN5L2 inh | rTrxR1 inhibitor | TrxR1 substrate | VDR inh
O=C(CCN1CCCCC1)c1ccc2c(c1)OCCO2 | n | 0.316µM | n | n
O=C(CSc1nc(-c2cccs2)cc(C(F)(F)F)n1)Nc1ccccc1Cl | n | n | n | n
COc1ccc(/C=C/C(=O)c2ccc([N+](=O)[O-])o2)cc1 | n | u | n | n
Nc1nc(Br)c2c(F)cccc2c1-c1ccc(Cl)cc1 | n | 5.62µM | n | n
CCOC(=O)C1Nc2ccc(C(=O)O)cc2C2C=CCC12 (configuration not stated) | n | 11µM | n | 16µM
COCCn1c(=O)cnc2cnc(Nc3cccc(OC)c3)nc21 | n | x | x | n
COc1ccc(/C=C2/C=Cc3ccccc32)cc1 | x | n | n | x
O=C(C[n+]1cccc2cccc(O)c21)c1ccc2ccccc2c1 | x | n | n | x
O=C(COc1ccccc1)N/N=C/c1ccc([N+](=O)[O-])o1 | n | 50.1µM | n | n
O=C(CN1C(=O)C(=O)N(CCC2=CCCCC2)C1=O)c1c[nH]c2ccccc12 | n | n | n | n
Cn1c(C(=O)OCC(=O)NCc2ccco2)cc2sccc21 | n | 25.1µM | n | n
CCN(CC)c1ccccc1/C=C/[n+]1ccc(CCCCI)c2ccccc21 | x | u | n | x
CCOc1ccc(NC(=O)c2nc(S(=O)(=O)Cc3ccccc3F)ncc2Cl)cc1 | n | 1.78µM | n | u
C[C@H]1CCC[C@]2(C)C[C@H]3OC(=O)C(CN4CCCCCC4)[C@H]3C=C12 (some centres not stated) | n | u | n | n
CCOc1c2ccc(C(=O)N[C@H](C)C3CCCCC3)cc2nn1CC | 0.891µM | n | n | n
CC(=O)CCS(=O)(=O)c1ccc(Oc2ccc(S(=O)(=O)CCC(C)=O)cc2)cc1 | n | 50µM | n | n
